VP16 counter = Gal4-VP16 reporter inhibition counter-screen | AID 2546 | Potency, µM (series often up to 53.6 µM), without a hit: at the top dose activity, negative = inhibition, actives largely listed as inhibitors | 310,000 tested, 3.5% active | Drosophila S2 Gal4-VP16 UAS-luciferase, luminescence, 20 h;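 further: Gal4-VP16 expression switched on by copper sulfate through the metallothionein promoter; nearly all actives have a fitted effect of over 50% in size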
TDP1 cell CPT = DT40-hTDP1 cell growth loss with CPT. chicken DT40 Tdp1-/-;hTDP1 cells + 20 nM CPT, ATP luminescence, 48 h. Potency, µM (series often up to 46.2 µM), for inactives: top-dose activity change, negative = growth inhibition, hits mostly inhibitors. 420,000 tested, 12% active. AID 686979; further: nearly all actives have a fitted effect of over 55% in size
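Cell growth measured by CellTiter-Glo luminescence after a minimum 48 h, 37 C compound exposure with 20 nM CPT in Tdp1-knockout DT40 cells stably expressing hTDP1, seeded 400/well; qHTS titration format.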
RORgamma inh = inhibitors of mouse ROR gamma transcriptional activity. Drosophila S2 Gal4-RORgamma UAS-luciferase reporter, 20 h. Potency, µM (doses to about 53.6 µM), inactives show at the highest dose activity change, negative = inhibition, actives largely listed as inhibitors. 310,000 tested, 5.4% active. AID 2551; further: nearly all actives have a fitted effect of over 60% in size
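Drosophila S2 cells stably expressing Gal4-DBD/mouse RORγ fusion under metallothionein promoter plus UAS-luciferase; compound 1 h, then 700 uM CuSO4 induction for 20 h at ambient temperature; inhibition read as reduced luminescence.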
DT40 TDP1 no CPT = qHTS for Inhibitors of human tyrosyl-DNA phosphodiesterase 1 (TDP1): qHTS in cells in absence of CPT. DT40 Tdp1-/- hTDP1 cells, no CPT, ATP luminescence, 48 h. Potency, µM (top dose mostly 46.2 µM), for inactives: at the top dose activity change, negative = growth inhibition, most hits filed as inhibitors. 420,000 tested, 15% active; further: nearly all actives have a fitted effect of over 55% in size
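Readout: luminescence from CellTiter-Glo after 30 min in the dark at RT. Cells: DT40 Tdp1-/- with stable hTDP1, 400/well. Exposure: compounds alone, ≥48 hr, 37 °C.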
ELG1 repair inh = ELG1-dependent DNA repair inhibition; HEK293T ELG1-luciferase reporter, luminescence, 16 h; DNA damage induced by 5-fluorouridine; Potency, µM (top dose mostly 46.1 µM), for the others: at the highest dose activity change, negative = inhibition, actives largely listed as inhibitors; 330,000 tested, 2.3% active; further: nearly all actives have a fitted effect of over 55% in size
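In this reporter screen, reduction of luminescence relative to DMSO vehicle indicated activity. Compounds and 5-fluorouridine were added together to 2,000 cells per well, incubated for 16 hr at 37 °C, then developed with ONE-Glo.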
ALOX12 inh = ALOX12 (human) lipoxygenase inhibition. purified 12hLO, xylenol orange hydroperoxide absorbance. Potency, µM (titrated, usually from 108 µM), without a hit: at the top dose activity change, negative = inhibition, hits mostly inhibitors. 580,000 tested, 1.1% active. AID 1671190
Target sequence (P18054 whole entry, looked up): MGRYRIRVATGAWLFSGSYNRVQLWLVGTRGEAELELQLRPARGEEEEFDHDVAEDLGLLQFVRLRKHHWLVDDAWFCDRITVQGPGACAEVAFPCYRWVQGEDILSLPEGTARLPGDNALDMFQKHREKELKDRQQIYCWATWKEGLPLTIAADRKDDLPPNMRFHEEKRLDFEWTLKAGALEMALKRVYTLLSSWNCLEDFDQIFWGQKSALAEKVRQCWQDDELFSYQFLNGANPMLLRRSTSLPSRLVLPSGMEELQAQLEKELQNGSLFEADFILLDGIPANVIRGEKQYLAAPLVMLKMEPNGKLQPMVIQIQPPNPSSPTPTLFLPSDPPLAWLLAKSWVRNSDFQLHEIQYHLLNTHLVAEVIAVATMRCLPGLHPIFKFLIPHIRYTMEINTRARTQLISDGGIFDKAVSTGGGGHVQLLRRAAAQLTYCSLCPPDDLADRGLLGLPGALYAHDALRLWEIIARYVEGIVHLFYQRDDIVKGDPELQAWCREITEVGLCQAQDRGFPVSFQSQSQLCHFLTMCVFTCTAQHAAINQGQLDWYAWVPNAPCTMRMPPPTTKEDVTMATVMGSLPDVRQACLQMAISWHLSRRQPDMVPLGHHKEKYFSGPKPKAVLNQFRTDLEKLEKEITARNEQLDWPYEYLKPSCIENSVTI
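Purified human 12hLO at 150 nM in 25 mM Hepes, 0.01% Triton X-100, pH 7.0, preincubated 15 min at room temperature with compound. Reaction started with 40 uM arachidonic acid, 30 min at room temperature. Hydroperoxide measured by Fe-xylenol orange, 573/405 nm absorbance ratio.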
An asterisk follows results filed as active; ? = inconclusive; · = not tested or not shown; ! = a repeat was not active. Most compounds without a hit are left out; they make up all but 15% or so of the library. The call rests on the fitted dose curve; in most records, active means well fitted curve in the direction sought with a large enough effect; inconclusive means small, poorly fitted or top-dose-only effect, or another doubt; inactive means no such curve, though single readings can be large; an effect the other way counts as inactive or inconclusive. On the % scale 0 is the no-effect control and ±100 the full control effect; potency means the concentration at half of the fitted maximal effect.

SMILES	VP16 counter	TDP1 cell CPT	RORgamma inh	DT40 TDP1 no CPT	ELG1 repair inh	ALOX12 inh
CC(=O)Nc1cccc(-c2ccnc3c2CC(C)(C(=O)Nc2ccccc2)O3)c1 (configuration not stated)	·	-29.6%	·	?	·	-0.3%
O=C(CSc1ncnc2c1nnn2-c1ccc(F)cc1)NCc1ccco1	0.9%	?	?	14.6µM*	?	9.2%
CN(C)Cc1ccc(CNC(=O)c2nn(-c3ccc(F)cc3)c3c2CCC3)cc1	·	·	·	·	·	1.9%
CCSc1ncc(Cl)c(C(=O)Nc2ccc(S(=O)(=O)N3CCCCC3CC)cc2)n1 (configuration not stated)	·	10.3µM*	·	6.51µM*	·	-22.1%
COc1ccc(Nc2nc(N)c(C(=O)c3ccc(F)cc3)s2)cc1	3.9%	0.731µM*	-1.5%	0.581µM*	?	?
O=C(Nc1ccc(Cl)cc1)C1CCN(c2ncnc3nc[nH]c23)CC1	·	·	·	·	·	-8.8%
CCNC(=O)c1cc2c(=O)n3cccc(C)c3nc2n(Cc2ccc(C)cc2)c1=N	-4.9%	18.4µM*	-31.2%	16.4µM*	-11.8%	0.0%
COc1ccc(CN2C(=O)Cc3c2nc(N)c2c(N)nc(N4CCCCC4)c(C#N)c32)cc1	-11.3%	·	7.9%	·	-12.6%	·
O=C(c1ccco1)N1CCN(c2ccc([N+](=O)[O-])cc2F)CC1	?	?	-1.0%	-15.9%	10.3%	?
CCOC(=O)c1cc(C#N)c(SC(C(=O)N2CCCCC2)c2ccccc2)nc1C (configuration not stated)	·	?	·	10µM*	·	·
CCC(=O)N1CCc2cc(CNS(=O)(=O)c3ccc(Cl)s3)ccc21	·	?	·	16.4µM*	·	-26.5%
Cc1ccc(C)c(-c2cc(C(=O)NCc3cccs3)c3ccccc3n2)c1	-4.5%	?	?	?	?	8.9%
Cc1ccc(C(=O)C(C)OC(=O)c2cc3ccccc3[nH]2)cc1 (configuration not stated)	·	·	·	·	·	-20.1%
O=[N+]([O-])c1ccc2nc(-c3ccccc3[N+](=O)[O-])[nH]c2c1	-7.3%	0.1%	43.7%	-12.0%	26.3%	1.5%
O=C(COc1ccc(C(=S)N2CCOCC2)cc1)N1CCOCC1	9.9%	0.7%	9.5%	4.3%	-1.0%	0.3%
CC(C)(C)C(=O)/C=c1\s/c(=C\c2ccc(-c3ccc([N+](=O)[O-])cc3)o2)c(=O)n1CC(=O)NC(N)=O	-9.6%	?	21.6%	23.1µM*	?	?
COc1ccccc1CCC(=O)Nc1cc(S(=O)(=O)N2CCOCC2)ccc1N1CCCC1	·	?	·	29.1µM*	19.9%	2.2%
CCCOc1ccc(C2C(C(=O)c3ccc(C)o3)=C(O)C(=O)N2Cc2ccco2)cc1OCC (configuration not stated)	1.4%	?	3.1%	23.1µM*	-5.6%	?
CC(C)NC(=O)C1(C)CCN1C(=O)C1(c2ccccc2)CCCC1 (configuration not stated)	·	?	·	?	·	8.2%
O=C(Cc1n[nH]c(=O)c2ccccc12)Nc1ccc(F)cc1F	·	·	·	·	·	-4.6%
Cc1ccc2nc3c(c(Nc4ccc5c(c4)OCCO5)c2c1)CCC3	?	16.4µM*	-13.4%	18.4µM*	-20.6%	-26.1%
CN1CCN(C(=S)c2cn(Cc3cccc(F)c3)c3ccccc23)CC1	-8.1%	?	12.6µM*	20.6µM*	5.9%	-11.4%
CN(C)CCNC(=O)c1cc2sc3ccccc3c2s1	-5.0%	?	-21.6%	23.1µM*	?	-16.6%
COc1ccc(-c2nc3sc(CCNC(=O)c4ccco4)c(C)n3n2)cc1	·	?	·	13µM*	·	-9.6%
Cc1cc(Cl)ccc1N(CC(=O)N=Nc1c(O)[nH]c2ccccc12)S(C)(=O)=O	-8.0%	-18.0%	-4.2%	-17.1%	-3.2%	0.0%

High-throughput results (PubChem BioAssay)
